The source of these data is PubChem BioAssay (NCATS).

Molecules are shown by their SMILES. Results filed as inconclusive are left out. Activity calls are given as the source filed them. Calls follow the shape of the dose curve; as a rule, active = well fitted cell-killing curve with a large enough effect; inconclusive = small, poorly fitted or top-dose-only effect, or effect the other way; inactive = no such curve, though single readings can be large or run the other way. Non-standard residues stand in square brackets, D forms with d. Residues, ends and D or L forms follow the SMILES beside them. *: point of attachment. Sta = CC(C)C[C@H](N)[C@@H](O)CC(=O)O; Isovaleryl = CC(C)CC(=O)*
Potency is read from the fitted curve at half-maximal effect.

The assay is described as follows: Quantitative High-Throughput drug screen in 47 multiple myeloma cell lines against the NCATS MIPE library collection: KMS20_JCRB cell viability assay (AID 1918973). Also: nearly all actives have a fitted effect of over 45% in size. Particulars: CellTiter-Glo ATP, 48 h; series mostly up to 45.8 µM. The text has this:
PI: Beverly A. Mock Ph.D.
Laboratory of Cancer Biology and Genetics,
Center for Cancer Research, National Cancer Institute,
National Institute of Health, Bethesda, Maryland
Drug resistance and disease progression are common in multiple myeloma (MM) patients, underscoring the need for new therapeutic combinations. […] We hypothesized that effective combinations would reduce MYC expression and enhance p16 activity. […] These preclinical data identify potentially useful drug combinations for evaluation in drug-resistant MM and reveal potential mechanisms of combined drug sensitivity.
Described herein is the primary MIPE qHTS used to cherrypick compounds. Validated compounds were then further tested for potential synergistic activiy.
[1] Peat TJ, Gaikwad SM, Dubois W, Gyabaah-Kessie N, Zhang S, Gorjifard S, Phyo Z, Andres M, Hughitt VK, Simpson RM, Miller MA, Girvin AT, Taylor A, Williams D, D'Antonio N, Zhang Y, Rajagopalan A, Flietner E, Wilson K, Zhang X, Shinn P, Klumpp-Thomas C, McKnight C, Itkin Z, Chen L, Kazandijian D, Zhang J, Michalowski AM, Simmons JK, Keats J, Thomas CJ, Mock BA. Drug combinations identified by high-throughput screening promote cell cycle transition and upregulate Smad pathways in myeloma. Cancer Lett. 2023 Aug 1;568:216284. doi: 10.1016/j.canlet.2023.216284. Epub 2023 Jun 24. PMID: 37356470; PMCID: PMC10408729.
SEQUENCE No. (e.g., 1, 2, 3, etc.); […] (e.g., Cells, Incubation, Reagent, etc.); VALUE and DESCRIPTION.
1; Cells; 5 uL; white, solid bottom 1536-well Greiner assay plate.
2; Compounds; 23 nL; Kalypsis pin tool (Wako USA) equipped with a 1536-well pin head to transfer to the assay plates.
3; Incubation; 48 hours; 37C incubation.
4; Reagent;5uL; CellTiter Glo (Promega).
5; Detector; 425V; Luminescence; Viewlux PerkinElmer.
NOTES (numbers refer to Sequence numbers above)
1. The cell-based screening methods employed in this study were like those previously published. Briefly, the corresponding myeloma cell lines were screened in 1,536-well plates with 500 cells, 5-uL per well for inhibition of cell viability (assessed by measuring ATP levels with CellTiterGlo).
2. NCATS MIPE 4.0 library of approved and investigational drugs were added using the Kalypsis pin tool. Wells treated with DMSO only for 100% viability and media only wells for 0% viability were used as controls.
3. The assay plates were covered and incubated for 48 hours in a 37C, 5% CO2 incubator with controlled humidity.
4. After 48 hours, CellTilter-GloTM luminescent substrate mix (Promega) reagent was added to the assay plate and plates we incubated for 5 min at room temperature.
5. Signal was measured as median relative luminescence units on a ViewLux (PerkinElmer) multiplate reader.
[1] Heske CM, Davis MI, Baumgart JT, Wilson K, Gormally MV, Chen L, Zhang X, Ceribelli M, Duveau DY, Guha R, Ferrer M, Arnaldez FI, Ji J, Tran HL, Zhang Y, Mendoza A, Helman LJ, Thomas CJ. Matrix Screen Identifies Synergistic Combination of PARP Inhibitors and Nicotinamide Phosphoribosyltransferase (NAMPT) Inhibitors in Ewing Sarcoma. Clin Cancer Res. 2017 Dec 1;23(23):7301-7311. doi: 10.1158/1078-0432.CCR-17-1121. Epub 2017 Sep 12. PMID: 28899971; PMCID: PMC6636827.
For the compound `O=C(c1ccccc1)c1ccc2n1CCC2C(=O)O` (stereo not given), the Potency was 8.33 µM (active).

On to `COc1ccccc1N1CCN(CCN(C(=O)C2CCCCC2)c2ccccn2)CC1`, for which the Potency was 5.26 µM (active).

On to `CCOc1cc(CC(=O)N[C@@H](CC(C)C)c2ccccc2N2CCCCC2)ccc1C(=O)O`, for which the Potency was 0.59 µM (active).

Turning to `Cc1cc(=O)oc2cc(O)ccc12`, the Potency entry was “inactive”.

`COc1cc(C(C)=O)ccc1OCCCN1CCC(c2noc3cc(F)ccc23)CC1`: the Potency is 16.6 µM (active).

Turning to `Cc1cccc(CN2CCN(C(c3ccccc3)c3ccc(Cl)cc3)CC2)c1` (stereo not given), the Potency is 6.62 µM (active).

In the case of `COc1cc(Nc2c(C#N)cnc3cc(OCCCN4CCN(C)CC4)c(OC)cc23)c(Cl)cc1Cl`, the Potency is 1.32 µM (active).

Take `CC(C)CC(=O)N[C@H](C(=O)N[C@H](C(=O)N[C@@H](CC(C)C)[C@@H](O)CC(=O)N[C@@H](C)C(=O)N[C@@H](CC(C)C)[C@@H](O)CC(=O)O)C(C)C)C(C)C` (Isovaleryl-VV[Sta]A[Sta]-OH): the Potency entry was “inactive”.

With `NNc1nncc2ccccc12`, the Potency entry was “inactive”.

On to `O=C(O)c1cccc(-c2noc(-c3ccccc3F)n2)c1`, for which the Potency entry was “inactive”.

In the case of `Cc1ccc(C(=O)c2cc(O)c(O)c([N+](=O)[O-])c2)cc1`, the Potency is 20.9 µM (active).

Regarding `NC(=NCc1ccccc1)NC(=O)c1nc(Cl)c(N)nc1N`, the Potency is 7.43 µM (active).

`Nc1ncn([C@H]2C[C@H](O)[C@@H](CO)O2)c(=O)n1`: the Potency was 0.132 µM (active).

Regarding `CN(C)c1ccc2nc3ccc(=[N+](C)C)cc-3sc2c1`, the Potency was 2.64 µM (active).

Regarding `C[C@@H](N)C1CCC(C(=O)Nc2ccncc2)CC1` (stereo not given in full), the Potency entry was “inactive”.

Regarding `COC(=O)C1=C(C)NC(C)=C(C(=O)OC(C)C)C1c1cccc2nonc12` (stereo not given), the Potency is 20.9 µM (active).

On to `Cc1cc2c(s1)Nc1ccccc1N=C2N1CCN(C)CC1`, for which the Potency result is “inactive”.

`O=C(NOCC1CC1)c1ccc(F)c(F)c1Nc1ccc(I)cc1Cl`: the Potency is 0.59 µM (active).

Consider `Oc1ccc2ccccc2c1SSc1c(O)ccc2ccccc12`, for which the Potency was 9.35 µM (active).

Consider `O=Nc1c(-c2c(O)[nH]c3cc(Br)ccc23)[nH]c2ccccc12`, for which the Potency was 5.9 µM (active).

Take `Cc1cc(O)c2c(c1)C(=O)c1cc(O)cc(O)c1C2=O`: the Potency entry was “inactive”.

In the case of `O=P(O)(O)C(O)(Cn1ccnc1)P(=O)(O)O`, the Potency entry is “inactive”.

In the case of `Nc1nc(Cl)nc2c1ncn2[C@H]1C[C@H](O)[C@@H](CO)O1`, the Potency was 1.48 µM (active).

`Cc1nc2n(c(=O)c1CCN1CCC(c3noc4cc(F)ccc34)CC1)CCCC2`: the Potency entry was “inactive”.

As for `O=C(O)c1cccnc1Nc1cccc(C(F)(F)F)c1`, the Potency entry was “inactive”.

Take `NCCCCNCCCN`: the Potency was 18.7 µM (active).

With `CCN(CC)C(=S)SSC(=S)N(CC)CC`, the Potency is 0.001 µM (active).

For `O=c1ccc2ccc(O)c(O)c2o1`, the Potency is 16.6 µM (active).

In the case of `O=c1oc2cc(O)ccc2s1`, the Potency entry is “inactive”.

With `CCCCCCCCOc1ccccc1C(=O)Nc1ccc(C(=O)OCC[N+](C)(CC)CC)cc1`, the Potency was 16.6 µM (active).

On to `Cc1cc(Cl)ccc1OCCCC(=O)NO`, for which the Potency is 4.18 µM (active).

As to `CNC[C@H](O)c1ccc(O)c(O)c1`, the Potency is 10.8 µM (active).

With `CCCCC(CC)COC(=O)C(C#N)=C(c1ccccc1)c1ccccc1` (stereo not given), the Potency entry is “inactive”.

For the compound `O=c1c(O)c(-c2cc(O)c(O)c(O)c2)oc2cc(O)cc(O)c12`, the Potency result was “inactive”.

On to `COc1cc2c(N3CCN(C(=O)Nc4ccc(OC(C)C)cc4)CC3)ncnc2cc1OCCCN1CCCCC1`, for which the Potency is 5.26 µM (active).

As to `CCC1=C(C)CN(C(=O)NCCc2ccc(S(=O)(=O)NC(=O)NC3CCC(C)CC3)cc2)C1=O` (stereo not given), the Potency entry is “inactive”.

On to `CN(c1nccc(=O)[nH]1)C1CCN(c2nc3ccccc3n2Cc2ccc(F)cc2)CC1`, for which the Potency was 6.62 µM (active).

On to `CC[C@]1(O)C[C@H]2CN(CCc3c([nH]c4ccccc34)[C@@](C(=O)OC)(c3cc4c(cc3OC)N(C=O)[C@H]3[C@@](O)(C(=O)OC)[C@H](OC(C)=O)[C@]5(CC)C=CCN6CC[C@]43[C@@H]65)C2)C1`, for which the Potency is 0.0148 µM (active).

As to `CN(C)[C@@H](CCOc1cccc2ccccc12)c1ccccc1`, the Potency was 14.8 µM (active).

For `C[C@H](Cn1cnc2c(N)ncnc21)OCP(=O)(O)O`, the Potency result was “inactive”.
